# Key:
# Experiment in all cases: DAPPL (digital affinity profiling via proximity ligation, sequencing); 10 mM Tris-HCl pH 7.5, 50 mM NaCl, 1 mM DTT, 4% glycerol, room temperature, 30 min; GST-TFs on glutathione beads, 16-mer random dsDNA library, 0.1% formaldehyde crosslink after washing; high values mean tight binding
# Conditions in all cases: protein: recombinant; tags: N-terminal GST; dsDNA, one strand shown
# ELK1 = molecular target: T1, ELK1 (Homo sapiens, UniProt P19419 1-428)
# T1 sequence: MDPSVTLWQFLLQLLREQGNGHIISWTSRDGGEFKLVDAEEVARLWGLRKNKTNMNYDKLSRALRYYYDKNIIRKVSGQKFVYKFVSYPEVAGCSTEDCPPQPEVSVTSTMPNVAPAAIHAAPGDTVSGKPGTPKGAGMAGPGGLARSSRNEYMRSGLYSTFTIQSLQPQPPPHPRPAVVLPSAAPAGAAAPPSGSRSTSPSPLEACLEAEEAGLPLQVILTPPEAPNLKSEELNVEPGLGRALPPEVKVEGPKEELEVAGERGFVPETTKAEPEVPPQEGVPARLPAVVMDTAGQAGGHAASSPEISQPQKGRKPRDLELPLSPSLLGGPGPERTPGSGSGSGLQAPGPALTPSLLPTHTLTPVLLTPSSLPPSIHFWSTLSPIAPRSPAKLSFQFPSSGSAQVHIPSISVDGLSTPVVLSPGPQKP
# Summary of the method: (§1)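 GST fusions of human transcription factors were expressed in yeast and captured with glutathione beads. Once given DNA barcodes and pooled alongside a tag-only sample, they were incubated for 30 min at room temperature with 200 nmole of a random double-stranded 16-mer DNA library in Tris/NaCl/DTT/glycerol buffer, then washed, crosslinked (0.1% formaldehyde), proximity-ligated, PCR-amplified and sequenced on an Illumina NextSeq500. The binding signal of each hexamer is its read frequency for a factor divided by its frequency for the tag-only sample.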
# GABPA = molecular target: T2, GABPA (Homo sapiens, UniProt Q06546 1-454)
# T2 sequence: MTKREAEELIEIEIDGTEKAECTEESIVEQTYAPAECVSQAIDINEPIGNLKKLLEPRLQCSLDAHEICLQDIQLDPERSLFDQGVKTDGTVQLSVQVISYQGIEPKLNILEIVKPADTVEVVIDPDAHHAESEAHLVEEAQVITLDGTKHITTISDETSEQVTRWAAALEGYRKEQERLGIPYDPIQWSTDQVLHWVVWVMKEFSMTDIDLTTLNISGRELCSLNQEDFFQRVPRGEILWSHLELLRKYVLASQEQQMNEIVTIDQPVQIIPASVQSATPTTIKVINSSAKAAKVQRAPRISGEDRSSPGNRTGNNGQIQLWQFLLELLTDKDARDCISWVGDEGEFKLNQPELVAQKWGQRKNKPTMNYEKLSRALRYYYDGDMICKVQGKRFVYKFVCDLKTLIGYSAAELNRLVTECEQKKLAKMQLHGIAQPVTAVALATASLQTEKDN
# Summary of the method: as §1
# ERG = molecular target: T3, ERG (Homo sapiens, UniProt P11308 1-479)
# T3 sequence: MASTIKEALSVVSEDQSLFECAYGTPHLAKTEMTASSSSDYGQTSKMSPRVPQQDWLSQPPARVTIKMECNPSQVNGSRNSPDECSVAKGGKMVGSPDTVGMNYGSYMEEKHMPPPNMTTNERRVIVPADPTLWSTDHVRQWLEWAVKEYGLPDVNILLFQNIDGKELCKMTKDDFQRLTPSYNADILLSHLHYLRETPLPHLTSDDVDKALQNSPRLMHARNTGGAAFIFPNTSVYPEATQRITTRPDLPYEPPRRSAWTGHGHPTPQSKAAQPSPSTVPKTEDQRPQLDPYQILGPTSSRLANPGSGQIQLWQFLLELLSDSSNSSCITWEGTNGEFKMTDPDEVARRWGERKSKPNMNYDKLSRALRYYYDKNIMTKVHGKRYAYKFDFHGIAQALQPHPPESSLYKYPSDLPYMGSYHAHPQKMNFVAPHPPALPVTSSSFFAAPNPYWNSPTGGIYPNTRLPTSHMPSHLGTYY
# Summary of the method: as §1
# ELF1 = ELF1 (Homo sapiens, UniProt P32519 1-619)
# Sequence of ELF1 (P32519 whole entry): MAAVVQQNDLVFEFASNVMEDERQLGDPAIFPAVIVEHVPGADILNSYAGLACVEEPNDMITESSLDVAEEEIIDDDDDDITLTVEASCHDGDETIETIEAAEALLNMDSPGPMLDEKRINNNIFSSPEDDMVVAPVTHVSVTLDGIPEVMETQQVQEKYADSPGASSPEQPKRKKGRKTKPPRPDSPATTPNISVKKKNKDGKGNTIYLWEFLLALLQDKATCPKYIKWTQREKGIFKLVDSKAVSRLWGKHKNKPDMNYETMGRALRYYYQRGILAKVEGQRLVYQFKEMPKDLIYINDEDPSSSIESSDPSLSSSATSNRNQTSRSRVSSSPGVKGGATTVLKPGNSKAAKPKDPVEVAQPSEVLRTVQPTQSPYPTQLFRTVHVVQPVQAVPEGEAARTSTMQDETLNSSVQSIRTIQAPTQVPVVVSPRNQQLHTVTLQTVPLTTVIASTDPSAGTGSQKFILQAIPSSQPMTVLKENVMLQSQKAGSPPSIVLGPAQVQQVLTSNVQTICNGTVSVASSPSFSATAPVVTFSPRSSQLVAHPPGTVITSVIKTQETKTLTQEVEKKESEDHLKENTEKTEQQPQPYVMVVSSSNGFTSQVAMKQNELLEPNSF
# Summary of the method: as §1
# EHF = molecular target: T4, EHF (Homo sapiens, UniProt Q9NZC4 1-300)
# T4 sequence: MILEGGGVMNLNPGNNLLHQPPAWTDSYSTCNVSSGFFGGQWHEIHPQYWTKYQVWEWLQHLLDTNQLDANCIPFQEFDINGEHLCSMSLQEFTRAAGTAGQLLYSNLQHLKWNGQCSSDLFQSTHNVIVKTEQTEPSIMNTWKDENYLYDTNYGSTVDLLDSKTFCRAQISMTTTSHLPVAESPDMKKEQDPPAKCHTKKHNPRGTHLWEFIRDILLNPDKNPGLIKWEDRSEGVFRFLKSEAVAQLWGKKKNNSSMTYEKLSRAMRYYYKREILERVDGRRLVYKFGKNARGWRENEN
# Summary of the method: as §1
# SPIB = SPIB (Homo sapiens, UniProt Q01892 1-262)
# Sequence of SPIB (Q01892 whole entry): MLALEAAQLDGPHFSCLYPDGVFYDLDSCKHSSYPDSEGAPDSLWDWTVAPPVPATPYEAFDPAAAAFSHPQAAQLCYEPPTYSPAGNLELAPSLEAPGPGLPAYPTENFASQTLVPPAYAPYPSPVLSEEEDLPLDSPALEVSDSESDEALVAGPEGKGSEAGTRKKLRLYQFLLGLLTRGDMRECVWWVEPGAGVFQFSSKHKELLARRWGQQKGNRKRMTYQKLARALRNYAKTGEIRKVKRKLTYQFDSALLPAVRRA
# Summary of the method: as §1
# ETV5 = ETV5 (Homo sapiens, UniProt P41161 1-510)
# Sequence of ETV5 (P41161 whole entry): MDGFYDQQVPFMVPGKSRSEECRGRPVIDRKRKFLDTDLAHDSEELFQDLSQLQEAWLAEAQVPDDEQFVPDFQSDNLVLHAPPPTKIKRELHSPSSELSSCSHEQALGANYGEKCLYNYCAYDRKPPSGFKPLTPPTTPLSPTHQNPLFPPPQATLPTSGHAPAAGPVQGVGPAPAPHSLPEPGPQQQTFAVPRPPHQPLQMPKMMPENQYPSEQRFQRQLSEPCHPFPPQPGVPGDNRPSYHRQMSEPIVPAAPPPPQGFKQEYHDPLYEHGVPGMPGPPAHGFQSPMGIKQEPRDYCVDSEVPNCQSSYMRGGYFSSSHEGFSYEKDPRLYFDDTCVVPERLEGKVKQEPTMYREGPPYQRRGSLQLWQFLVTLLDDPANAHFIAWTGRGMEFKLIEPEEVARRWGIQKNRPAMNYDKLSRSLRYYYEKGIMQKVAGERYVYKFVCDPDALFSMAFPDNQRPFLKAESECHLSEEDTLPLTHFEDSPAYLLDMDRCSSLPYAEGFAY
# Summary of the method: as §1
# ELK4 = molecular target: T5, ELK4 (Homo sapiens, UniProt P28324-2 1-405)
# T5 sequence: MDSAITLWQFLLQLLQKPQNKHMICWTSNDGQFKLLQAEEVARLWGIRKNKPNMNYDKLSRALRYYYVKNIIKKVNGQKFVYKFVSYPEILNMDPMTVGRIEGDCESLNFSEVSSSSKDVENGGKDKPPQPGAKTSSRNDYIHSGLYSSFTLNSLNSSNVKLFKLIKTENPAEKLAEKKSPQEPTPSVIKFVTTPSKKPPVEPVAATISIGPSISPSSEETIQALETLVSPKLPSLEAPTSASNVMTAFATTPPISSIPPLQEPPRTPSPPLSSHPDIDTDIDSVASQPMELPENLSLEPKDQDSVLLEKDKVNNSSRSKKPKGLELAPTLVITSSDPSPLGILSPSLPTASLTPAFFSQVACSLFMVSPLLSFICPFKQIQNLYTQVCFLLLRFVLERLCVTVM
# Summary of the method: as §1
# ELF3 = molecular target: T6, ELF3 (Homo sapiens, UniProt P78545 1-371)
# T6 sequence: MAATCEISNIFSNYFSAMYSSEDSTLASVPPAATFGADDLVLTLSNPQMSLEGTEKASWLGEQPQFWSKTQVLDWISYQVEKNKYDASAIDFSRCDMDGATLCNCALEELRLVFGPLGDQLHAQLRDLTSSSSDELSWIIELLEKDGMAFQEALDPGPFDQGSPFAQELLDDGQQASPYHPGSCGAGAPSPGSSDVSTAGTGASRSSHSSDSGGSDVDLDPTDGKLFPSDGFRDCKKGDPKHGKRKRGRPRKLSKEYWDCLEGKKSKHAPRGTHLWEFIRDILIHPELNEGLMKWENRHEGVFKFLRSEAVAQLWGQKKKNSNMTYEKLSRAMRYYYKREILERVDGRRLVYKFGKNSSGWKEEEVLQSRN
# Summary of the method: as §1
# ETV1 = ETV1 (Homo sapiens, UniProt P50549 1-477)
# Sequence of ETV1 (P50549 whole entry): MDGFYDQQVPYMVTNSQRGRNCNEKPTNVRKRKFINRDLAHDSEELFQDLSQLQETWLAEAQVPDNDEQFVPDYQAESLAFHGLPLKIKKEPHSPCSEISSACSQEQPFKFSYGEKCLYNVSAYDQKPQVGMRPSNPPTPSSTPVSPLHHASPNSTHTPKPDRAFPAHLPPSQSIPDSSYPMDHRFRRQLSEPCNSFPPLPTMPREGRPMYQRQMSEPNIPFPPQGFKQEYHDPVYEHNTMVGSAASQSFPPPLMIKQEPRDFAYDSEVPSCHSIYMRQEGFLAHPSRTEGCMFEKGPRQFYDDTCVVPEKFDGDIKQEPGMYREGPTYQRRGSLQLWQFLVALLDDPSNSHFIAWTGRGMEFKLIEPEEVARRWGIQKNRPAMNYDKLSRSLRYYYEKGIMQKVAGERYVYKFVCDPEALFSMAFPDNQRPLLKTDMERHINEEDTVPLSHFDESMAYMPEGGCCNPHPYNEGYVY
# Summary of the method: as §1
# ERF = molecular target: T7, ERF (Homo sapiens, UniProt P50548 1-548)
# T7 sequence: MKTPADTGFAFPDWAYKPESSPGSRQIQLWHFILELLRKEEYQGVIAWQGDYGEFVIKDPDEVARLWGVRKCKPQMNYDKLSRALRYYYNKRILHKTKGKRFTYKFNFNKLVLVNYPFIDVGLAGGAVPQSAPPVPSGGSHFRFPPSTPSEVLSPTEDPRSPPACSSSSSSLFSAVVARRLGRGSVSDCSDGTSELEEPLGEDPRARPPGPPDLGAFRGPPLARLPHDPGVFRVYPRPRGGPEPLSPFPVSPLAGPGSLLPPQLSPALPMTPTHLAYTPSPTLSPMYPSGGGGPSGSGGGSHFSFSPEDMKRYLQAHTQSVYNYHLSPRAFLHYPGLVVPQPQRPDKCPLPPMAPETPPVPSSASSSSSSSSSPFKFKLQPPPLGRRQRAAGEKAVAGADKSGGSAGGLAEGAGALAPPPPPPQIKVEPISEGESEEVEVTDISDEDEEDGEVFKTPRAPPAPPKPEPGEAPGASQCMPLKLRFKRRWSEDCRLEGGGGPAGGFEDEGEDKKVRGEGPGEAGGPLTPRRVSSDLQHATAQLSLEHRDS
# Summary of the method: as §1
# ETV3L = molecular target: T8, ETV3L (Homo sapiens, UniProt Q6ZN32 1-361)
# T8 sequence: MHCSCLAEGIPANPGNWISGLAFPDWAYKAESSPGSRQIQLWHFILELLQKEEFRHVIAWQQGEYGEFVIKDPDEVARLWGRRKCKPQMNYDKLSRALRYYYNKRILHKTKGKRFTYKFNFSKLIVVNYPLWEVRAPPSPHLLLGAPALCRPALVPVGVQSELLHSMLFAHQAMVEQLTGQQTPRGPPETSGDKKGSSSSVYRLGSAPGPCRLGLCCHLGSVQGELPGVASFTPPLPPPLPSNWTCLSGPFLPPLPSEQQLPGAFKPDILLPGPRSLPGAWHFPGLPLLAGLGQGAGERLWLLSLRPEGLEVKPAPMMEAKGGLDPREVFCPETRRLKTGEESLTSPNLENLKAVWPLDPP
# Summary of the method: as §1
# SPDEF = molecular target: T9, SPDEF (Homo sapiens, UniProt O95238 1-335)
# T9 sequence: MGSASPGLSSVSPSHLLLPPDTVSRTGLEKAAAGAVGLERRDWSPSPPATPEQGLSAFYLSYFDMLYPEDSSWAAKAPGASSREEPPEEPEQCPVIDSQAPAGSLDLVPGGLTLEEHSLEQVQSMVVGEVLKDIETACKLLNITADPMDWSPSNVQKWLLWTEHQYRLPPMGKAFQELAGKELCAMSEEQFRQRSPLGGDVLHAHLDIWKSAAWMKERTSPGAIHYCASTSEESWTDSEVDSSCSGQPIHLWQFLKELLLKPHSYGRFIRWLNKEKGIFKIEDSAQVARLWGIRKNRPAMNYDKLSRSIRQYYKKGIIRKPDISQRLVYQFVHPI
# Summary of the method: as §1
# ETV7 = molecular target: T10, ETV7 (Homo sapiens, UniProt Q9Y603 1-341)
# T10 sequence: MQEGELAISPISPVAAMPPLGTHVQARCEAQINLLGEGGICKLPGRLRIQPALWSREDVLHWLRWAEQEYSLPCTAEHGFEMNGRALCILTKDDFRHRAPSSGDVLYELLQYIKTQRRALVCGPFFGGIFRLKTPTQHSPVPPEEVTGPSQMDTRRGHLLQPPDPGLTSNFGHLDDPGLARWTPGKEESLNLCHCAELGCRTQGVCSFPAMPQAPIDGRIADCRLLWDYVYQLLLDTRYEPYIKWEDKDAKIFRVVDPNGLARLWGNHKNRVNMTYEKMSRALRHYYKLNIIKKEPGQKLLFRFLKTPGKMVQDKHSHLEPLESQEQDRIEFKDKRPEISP
# Summary of the method: as §1
# ETV6 = ETV6 (Homo sapiens, UniProt P41212 1-452)
# Sequence of ETV6 (P41212 whole entry): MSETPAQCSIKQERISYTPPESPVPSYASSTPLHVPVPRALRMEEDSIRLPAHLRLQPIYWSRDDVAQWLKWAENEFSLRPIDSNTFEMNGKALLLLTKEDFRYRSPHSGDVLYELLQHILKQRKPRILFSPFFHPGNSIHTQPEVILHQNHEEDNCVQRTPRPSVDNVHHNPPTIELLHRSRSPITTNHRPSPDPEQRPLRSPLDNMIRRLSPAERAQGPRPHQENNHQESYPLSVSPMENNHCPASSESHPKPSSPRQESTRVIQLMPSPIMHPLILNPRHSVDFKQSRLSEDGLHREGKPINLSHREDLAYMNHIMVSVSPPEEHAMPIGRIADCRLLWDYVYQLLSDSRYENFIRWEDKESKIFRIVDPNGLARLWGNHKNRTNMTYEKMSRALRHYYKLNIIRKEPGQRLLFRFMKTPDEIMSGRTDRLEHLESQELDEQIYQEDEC
# Summary of the method: as §1
sequence,measurement,setting,value
CGAATC,binding signal,ELK1,"1.01 fold enrichment (6-mer frequency, TF over GST control)"
same,binding signal,GABPA,"1.14 fold enrichment (6-mer frequency, TF over GST control)"
same,binding signal,ERG,"1.05 fold enrichment (6-mer frequency, TF over GST control)"
same,binding signal,ELF1,"1 fold enrichment (6-mer frequency, TF over GST control)"
same,binding signal,EHF,"1.06 fold enrichment (6-mer frequency, TF over GST control)"
same,binding signal,SPIB,"1.13 fold enrichment (6-mer frequency, TF over GST control)"
same,binding signal,ETV5,"1.07 fold enrichment (6-mer frequency, TF over GST control)"
same,binding signal,ELK4,"1.09 fold enrichment (6-mer frequency, TF over GST control)"
same,binding signal,ELF3,"1.11 fold enrichment (6-mer frequency, TF over GST control)"
same,binding signal,ETV1,"1.02 fold enrichment (6-mer frequency, TF over GST control)"
same,binding signal,ERF,"1.15 fold enrichment (6-mer frequency, TF over GST control)"
same,binding signal,ETV3L,"1 fold enrichment (6-mer frequency, TF over GST control)"
same,binding signal,SPDEF,"1.12 fold enrichment (6-mer frequency, TF over GST control)"
same,binding signal,ETV7,"1.02 fold enrichment (6-mer frequency, TF over GST control)"
same,binding signal,ETV6,"1.01 fold enrichment (6-mer frequency, TF over GST control)"

# Reference: paper PMC7862700, “An all-to-all approach to the identification of sequence-specific readers for epigenetic DNA modifications on cytosine”
